PubChem BioAssay AID504895 (National Center for Advancing Translational Sciences (NCATS), 2011)
Results filed as inconclusive are left out. Entries that show only a call come without a potency. The source made the active and inactive calls. Calls follow the shape of the dose curve; as a rule, active = well fitted curve in the direction sought with a large enough effect; inconclusive = small, poorly fitted or top-dose-only effect, or another doubt; inactive = no such curve, though single readings can be large or run the other way.

What follows are compounds tested against Protein phosphatase EYA2 (Homo sapiens) (UniProt O00167) (assay: Inhibitors of Eya2ED: Hit Confirmation in Primary Screen). Details: Recombinant Eya2ED, OMFP fluorescence phosphatase assay; series mostly up to 76.9 µM.
Source text: The Eya proteins (Eya1-4) were originally identified as essential co-activators of the Six1 transcription factor. […] Knockdown of Six1 decreases cancer cell proliferation and metastases in several different cancer models. […] A fluorescence-based HTS assay has been perfomed against the Molecular Libraries Small Molecule Repository (MLSMR) and has the AID 488837 in this database. After completion of the primary screen, hits were re-ordered and tested again in the primary screen in a 12 point titration. NIH Chemical Genomics Center [NCGC] NIH Molecular Libraries Probe Centers Network [MLPCN] MLPCN Grant: DA030559-01 Assay Submitter (PI): Rui Zhao, University of Colorado, Denver
The Eya2 enzyme was kindly provided by the laboratory of Dr. Rui Zhao. The 3-O-methyl-fluorescein phosphate (OMFP) substrate and all buffer reagents were purchased from Sigma Aldrich. qHTS Assay Setup: 1. Buffer- 50 mM HEPES pH 7.5, 50 mM NaCl, 5 uM MgCl2, 0.05% BSA, 1 mM DTT. 2. OMFP Stock- 10 mM solution prepared in 100% DMSO and stored in single use aliquots at -20C. Assay Procedure- 1. Dispense 1.5 ul per well of Eya2 at 0.2 uM in black medium binding 1536 well Greiner plate 2. Transfer 23 nl of compound and control compound (EGTA) to plate 3. Incubate at ambient for 10 minutes 4. Dispense 1.5 ul per well of OMFP at 50 uM 5. Incubate at ambient for 10 minutes 6. Read on ViewLux using Excitation = 485 nm, Emission = 525 nm

Sequence of Protein phosphatase EYA2 (Homo sapiens) (O00167 whole entry, looked up): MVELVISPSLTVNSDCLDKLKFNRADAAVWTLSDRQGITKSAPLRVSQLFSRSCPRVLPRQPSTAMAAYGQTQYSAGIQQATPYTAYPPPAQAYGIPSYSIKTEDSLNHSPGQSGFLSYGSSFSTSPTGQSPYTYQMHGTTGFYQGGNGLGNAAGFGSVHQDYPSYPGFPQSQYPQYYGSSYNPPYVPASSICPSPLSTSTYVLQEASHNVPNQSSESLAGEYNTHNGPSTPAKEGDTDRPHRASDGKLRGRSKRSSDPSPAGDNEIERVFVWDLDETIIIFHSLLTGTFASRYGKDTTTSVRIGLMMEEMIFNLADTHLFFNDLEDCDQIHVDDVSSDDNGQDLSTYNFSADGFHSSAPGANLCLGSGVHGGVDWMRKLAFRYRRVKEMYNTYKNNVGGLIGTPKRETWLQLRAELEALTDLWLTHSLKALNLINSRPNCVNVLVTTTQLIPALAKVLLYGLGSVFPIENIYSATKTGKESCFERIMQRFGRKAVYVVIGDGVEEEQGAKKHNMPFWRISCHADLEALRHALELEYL

Row | Compound | Potency
1 | NC(=O)C1CCN(CC(=O)Nc2ccc3c(c2)OCCO3)CC1 | inactive
2 | Cn1cccc1C(=O)Nc1ccc(Cl)c(S(=O)(=O)N2CCCCC2)c1 | inactive
3 | CC(C)Cc1nnc(NC(=O)c2cc3c(s2)CCC3)s1 | inactive
4 | CN1CC[n+]2cnc3ccccc3c21 | inactive
5 | C=CCOc1ccc(/C=C/C(=O)OCC(=O)N2CCCc3ccccc32)cc1 | inactive
6 | CCOc1ccccc1N(CC(=O)Nc1cc(OC)ccc1OC)S(C)(=O)=O | inactive
7 | O=C(Cc1ccccc1F)NC1CCCN(Cc2ccc(Cl)cc2)C1 (stereo not given) | inactive
8 | O=C(C1CCCN(Cc2ccccc2F)C1)N1CCc2ccccc2C1 (stereo not given) | inactive
9 | COc1ccc2oc(C(=O)OCC(=O)N3CCCCC3C)c(C)c2c1 (stereo not given) | inactive
10 | Nc1ccccc1-c1nc2ccccc2[nH]1 | inactive
11 | O=C(N/N=C/c1ccc(Sc2nc3ccccc3[nH]2)o1)c1ccncc1 | inactive
12 | CCOC(=O)CN(C(=O)CN1CCC(n2nnc3cc(C)ccc32)CC1)c1ccccc1 | inactive
13 | COc1cccc2[nH]c3c(=O)[nH]cnc3c12 | inactive
14 | COc1ccc(NC(=O)CNc2cc(S(=O)(=O)N3CCOCC3)ccc2N2CCOCC2)c(OC)c1 | inactive
15 | Cc1cccc(-n2c(-c3csc(C(C)C)c3)n[nH]c2=S)c1 | inactive
16 | O=S(=O)(Cc1ccccc1Cl)N1CCN(Cc2ccc3c(c2)OCO3)CC1 | inactive
17 | Cc1cc(C(N)=O)nn1-c1c(Cl)cc(Cl)cc1Cl | inactive
18 | COc1ccc(/C=C(\C#N)C(=O)OCC(=O)N2CC(C)OC(C)C2)cc1 (stereo not given) | inactive
19 | Cc1cc(C)n(C(=O)COc2ccccc2[N+](=O)[O-])n1 | inactive
20 | Cc1cccc(C(=O)Nc2c(C(=O)N(C)C)cnn2-c2ccccc2)c1 | inactive

Row | Compound | Potency
21 | O=C(COC(=O)c1ccccc1Nc1cccc(C(F)(F)F)c1)NCc1ccco1 | inactive
22 | O=C(C1CCC(=O)N(C2CCCC2)C1)N1CCC(Oc2cccc(F)c2)CC1 (stereo not given) | inactive
23 | Cc1nn(-c2nc(-c3ccco3)cc(C(F)(F)F)n2)c(C)c1Cl | inactive
24 | CS(=O)(=O)c1ccc2nc(NC(=O)c3cccc([N+](=O)[O-])c3)sc2c1 | inactive
25 | Cn1c(CNC(=O)c2ccc(Cl)cc2)nnc1SCC(=O)NC1=NCCS1 | inactive
26 | CCOc1ccc(S(=O)(=O)N2CCN(C(=O)c3sccc3C)CC2)cc1 | inactive
27 | COC(=O)/C=C1\NCCNC1=O | inactive
28 | Cc1ccc(CCNC(=O)c2cc(C)nn2-c2ccccc2)cc1 | inactive
29 | CCOC(=O)c1[nH]c(C)c(C(=O)OCC(=O)Nc2sc3c(c2C#N)CCCCC3)c1C | inactive
30 | COc1ccccc1N1C(=O)C2C3C=CC(C3)C2C1=O (stereo not given) | inactive
31 | CC(C1CC1)N(C(=O)c1ccccc1O)c1ccccc1 (stereo not given) | inactive
32 | COc1cccc(-c2cc(C(F)(F)F)nc(N3CCN(c4ccccc4)CC3)n2)c1 | inactive
33 | Cc1ccc(OCC(=O)N2c3ccccc3NC(=O)C2(C)C)c([N+](=O)[O-])n1 | inactive
34 | CCN(C(=O)COC(=O)c1cc(OC)c(OC)cc1[N+](=O)[O-])C1CCS(=O)(=O)C1 (stereo not given) | inactive
35 | O=C(NN=Cc1ccccc1Cl)c1ccc(-n2cnnn2)cc1 | inactive
36 | COc1cc2c(cc1OC)C(c1c(Cl)cccc1Cl)NC(=O)C2 (stereo not given) | inactive
37 | CCC(C)N(C(=O)c1csnn1)C(C(=O)NC1CCCC1)c1ccccc1F (stereo not given) | inactive
38 | CC(C)(C)OC(=O)NCCCCCc1nnc(SCc2ccccc2F)o1 | inactive
39 | O=C(NC1CCCCC1)c1cc2nc3c(c(C(F)(F)F)n2n1)CCCC3 | inactive
40 | C=CCC1(C#N)C(=S)NC(C)=C(C(=O)OCC)C1c1ccccc1 (stereo not given) | inactive
